Nrf2 block – inhibitors of Nrf2 signaling. A549 ARE-Fluc reporter, luciferase luminescence, 18-24 h. Potency, µM (highest dose often 46 µM), hits mostly inhibitors. 360,000 tested, 2.1% active. AID 504444; note: nearly all actives have a fitted effect of over 60% in size
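Two sequential reads on A549 ARE_Fluc cells exposed to compound for 18-24 h: a CellTiter-Fluor fluorescence read for viability, then a luciferase luminescence read for Nrf2/ARE activity.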
ATXN2 expr inh – inhibitors of ATXN2 expression | HEK-293 ATXN2-luciferase reporter, luminescence, 24 h | Potency, µM (highest dose often 57 µM), usual class: inhibitors | 360,000 tested, 0.72% active; note: nearly all actives have a fitted effect of over 55% in size
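qHTS (up to 57 uM final) was run with 24 h compound exposure of reporter cells at 37 °C. Each well was multiplexed: SteadyGlo luminescence measured ATXN2-luciferase expression after a fluorogenic Gly-Phe-AFC viability readout (25 uM final).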
A549 viability – kills or reduces viability of A549 cells in Nrf2 counter-screen; A549 ARE-Fluc cells, CellTiter-Fluor viability, 18-24 h; Potency, µM (highest dose often 46 µM), hits mostly inhibitors; 390,000 tested, 0.16% active
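A549 ARE-Fluc cells in 5% FBS OPTI-MEM, 5000 cells/well, rested 2 h then exposed to compounds in concentration-response for 18-24 h at 37 °C. Viability by CellTiter-Fluor fluorescence (Ex 405/Em 525) after 30 min; luciferase luminescence (BugLite, 15 min, RT) read afterwards.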
ATXN viability – reduces viability in counter-screen for ATXN expression inhibitors. S2 cells (HEK-293 line with an ATXN2-luciferase reporter) viability, CellTiter-Fluor protease fluorescence, 24 h. Potency, µM (series often up to 56.7 µM), hits mostly cytotoxic. 400,000 tested, 0.49% active. AID 651635; note: nearly all actives have a fitted effect of over 40% in size
TGFb inhibitor – blocks TGF-b signaling; HepG2 CAGA-GFP TGF-b/SMAD3 reporter, GFP fluorescence, 18 h; TGF-beta stimulated, 500 pg/mL final; Potency, µM (top dose mostly 46.1 µM), hits mostly inhibitors; 410,000 tested, 1.2% active; AID 588855; note: nearly all actives have a fitted effect of over 65% in size
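TGF-beta reporter screen: HEPG2 CAGA-GFP, 1% FBS, 500 pg/mL TGF-beta final, 18 h; per-cell GFP summed per well; curves fitted and categorized by class.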
HepG2 tox – counter-screen for TGF-b inhibitors: cytotoxicity in HepG2 cells | HepG2 CAGA-GFP viability, ATP luminescence, 18 h | 410,000 tested, 0.76% active | Potency, µM (doses to about 46.1 µM), usual class: cytotoxic
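CellTiter-Glo luminescence gave cytotoxicity after 18 hours at 37 degrees C. The cells were HepG2 CAGA-GFP in 1% FBS DMEM, stimulated with 500 pg/mL TGF-beta after compound addition. %Activity was normalised to no-cell wells (complete cell-killing) and DMSO (no toxicity), and curves were fitted and classified.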
Hits are given with their value; . = inactive; ? = inconclusive; / = no result given; [ ] = remark or other dose. Most compounds without a hit are left out; they make up all but 3.8% or so of the library. Calls come from the whole dose curve; as a rule, active = well fitted curve in the direction sought with a large enough effect; inconclusive = small, poorly fitted or top-dose-only effect, or another doubt; inactive = no such curve, though single readings can be large; an effect the other way counts as inactive or inconclusive.

SMILES | Nrf2 block | ATXN2 expr inh | A549 viability | ATXN viability | TGFb inhibitor | HepG2 tox
CC(C)(C)c1ccc(C(=O)N2CCN(CCNC(=O)C(=O)NCc3ccc(Cl)cc3)CC2)cc1 | 21µM | . | ? | . | ? | .
Cc1ccc(Cl)cc1-n1ncc2c(N3CCN(Cc4ccccc4)CC3)ncnc21 | / | 16µM | ? | 18µM | . | .
CN1C2=CC=CC=CC2=[N+](C)C12C=CC(=[N+]([O-])[O-])C=C2[N+](=O)[O-] (stereo not drawn) | 23.1µM | . | 18.4µM | / | . | .
Cc1cc(/C=C2\C=Cc3ccccc32)cc(C)c1[N+](=O)[O-] | / | / | / | / | . | .
CCc1cccc(C)c1Nc1c(-c2cccc(O)c2)nc2cnccn12 | .[9.27 µM] | . | . | . | 11µM | .
CC(C)C[C@H](NC(=O)c1[nH]cnc1C(=O)N[C@@H](C)c1ccccc1)C(=O)OC(C)(C)C | ? | ? | ? | 25.1µM | ? | .
COCCCNC(=O)C[C@H]1C[C@H](C(=O)N2CCOCC2)[C@@]2(C)c3[nH]c4cc(-c5ccco5)ccc4c3CCN2C1=O | . | . | . | . | . | .
CCC(C(=O)O)C1CCC(C)C(C(C)C(O)C(C)C(=O)C(CC)C2OC3(C=CC(O)[C@@]4(CC[C@](C)(C5CC[C@@](O)(CC)C(C)O5)O4)O3)C(C)CC2C)O1 (stereo partly drawn) | / | 7.7µM | / | / | / | /
CC(C)=CCC/C(C)=C/CNC(=O)C[C@H]1C[C@H](C(=O)N(C(C)C)C(C)C)[C@@]2(C)c3[nH]c4cc(CCC(=O)N(C)C)ccc4c3CCN2C1=O | 21µM | ? | . | / | ? | .
COc1cccc(Nc2sc(C(=O)c3ccc(Cl)cc3)c(N)c2C(=O)NCc2ccc(C)cc2)c1 | / | / | . | / | 13µM | .
CC(C)Cn1c2c(c(O)c(C(=O)Nc3nccs3)c1=O)CCCC2 | 21µM | . | . | . | . | .
CCOC(=O)c1c(-c2ccc(Br)cc2)csc1NC(=O)c1ccc(C(C)(C)C)cc1 | . | / | . | / | . | .
CCc1nnc(N/N=C/c2ccccc2F)n1N | . | . | . | . | ? | .
Oc1cc(NCc2ccc(Cl)cc2)cc2cccnc12 | . | . | . | . | . | .
CCSc1nnc(NC(=O)C(C)(C(F)(F)F)C(F)(F)F)s1 | 16µM | ? | ? | . | . | .
Clc1ccc2c(N/N=C/c3ccccc3Br)ccnc2c1 | 10µM | ? | ? | ? | . | .
O=C(Cc1ccc(S(=O)(=O)N2CCOCC2)s1)Nc1cc(C(F)(F)F)ccc1N1CCCC1 | ? | . | . | . | . | .
COc1ccc(S(=O)(=O)N2CCC(c3nnc(-c4ccccc4C)o3)CC2)c(OC)c1 | ? | 3.5µM | . | 7.9µM | ? | .
O=C(CCc1ccc(Oc2cc([N+](=O)[O-])cc([N+](=O)[O-])c2)cc1)N1CCCCCC1 | . | ? | . | . | 18µM | .
CCOP(=O)(OCC)C(NC(=O)Nc1ccc(Cl)c(Cl)c1)c1ccccc1 (stereo not drawn) | . | . | . | . | . | .
CC(C)CC(N)c1csc(Nc2ccc(C(F)(F)F)cn2)n1 (stereo not drawn) | / | ? | / | ? | ? | 17.8µM
O=C(Nn1c(C2CCCCC2)nc2ccccc2c1=O)c1ccc([N+](=O)[O-])cc1 | 23µM | . | ? | . | ? | .
Cc1ccc2cc(/C=C/C(=O)c3ccco3)c(Cl)nc2c1 | ? | . | . | . | ? | .
CC(C)Cc1nnc(NC(=O)CCC(=O)N2CCN(c3ccc(Cl)cc3)CC2)s1 | 18µM | . | . | . | . | .
CCC(=O)NC(C)c1cc(Cl)c2cccnc2c1O (stereo not drawn) | . | 8.91µM | . | ? | 1.78µM | .
SMILES | Nrf2 block | ATXN2 expr inh | A549 viability | ATXN viability | TGFb inhibitor | HepG2 tox
CCN(CC)c1cc2c(cc1F)c(=O)c(S(=O)(=O)c1ccc(OC)cc1)cn2Cc1ccccc1 | . | / | . | / | ? | .
O=S(=O)(NCC1CN(S(=O)(=O)c2c(F)cccc2F)C1)c1ccc2c(c1)OCCO2 | 12µM | . | . | ? | . | .
CC(C)=CC(=O)NCc1c(Cl)cccc1-n1cccc1 | . | . | . | . | . | .
COc1ccc(NS(=O)(=O)c2ccc(O)c(NC(=O)c3ccc(S(=O)(=O)N4CCCCCC4)cc3)c2)cc1 | . | . | . | ? | . | .
Cc1ccc(S(=O)(=O)C2(S(=O)(=O)c3ccc(C)cc3)CC2)cc1 | 23.1µM | . | . | . | . | .
Cc1ccc(-c2n[nH]c3c2C(c2cccc(O)c2)N(c2ccc(C(=O)O)cc2)C3=O)cc1 (stereo not drawn) | . | . | . | . | ? | .
Cc1ccc(S(=O)(=O)N(C)CC(=O)N2CCCc3ccccc32)cc1 | . | . | . | . | . | .
OCCNCc1c(OCc2ccc(Cl)cc2)ccc2ccccc12 | . | ? | . | ? | ? | .
CC(=O)NC(c1ccccc1)c1cc(Cl)c2cccnc2c1O (stereo not drawn) | 18.4µM | 7.94µM | ? | . | ? | .
O=C(/C=C/c1ccc(F)cc1)Nc1ccc(S(=O)(=O)N2CCOCC2)cc1 | ? | . | . | . | . | .
COc1ccccc1CN(Cc1nc2ccccc2c(=O)[nH]1)C(=O)Nc1cccc(C)c1 | ? | . | . | . | ? | 8.91µM
O=C(COC(=O)c1cc([N+](=O)[O-])ccc1NCCO)Nc1ccc2c(c1)OCO2 | 10µM | .[11.3 µM] | ? | . | . | .
O=C(Nc1cccc(C(F)(F)F)c1)Oc1ccc(Cl)c2cccnc12 | ? | ? | ? | . | 7.1µM | 14µM
N#Cc1nc(-c2cccs2)oc1NCc1ccc2c(c1)OCO2 | . | . | . | . | . | 7.9µM
CCCOc1ccc(C(=O)Nc2cccc(NC(=O)c3ccc(Cl)cc3Cl)c2)cc1 | . | . | . | ? | ? | 11µM
CCc1ccc(OCC2c3cc(OC)c(OC)cc3CCN2C(=O)Cc2ccc(OC)c(OC)c2)cc1 (stereo not drawn) | / | ? | ? | . | 11.2µM | .
COc1cccc(CNCCc2c[nH]c3ccccc23)c1OCc1ccc(F)cc1 | . | 20µM | . | ? | ? | 12.6µM
COc1ccc(CNC(=O)c2ccc(N3CCCC3)c(NC(=O)NCc3ccc(F)cc3)c2)cc1 | / | . | . | ? | ? | .
Brc1ccc2nc(-c3ccco3)c(Cc3ccccc3)n2c1 | / | . | / | ? | ? | .
Cc1ccc(NC(=O)C2CCN(S(=O)(=O)c3ccc(F)cc3)CC2)cc1 | . | . | . | ? | . | .
COc1ccc(C(=O)NCCC(=O)N2CCC3(CC2)NCCc2[nH]cnc23)cc1 | . | . | . | . | . | .
CC1C(=O)Nc2ccc(S(=O)(=O)N3CCN(c4cccc(C(F)(F)F)c4)CC3)cc2NC1=O (stereo not drawn) | 8.2µM | . | ? | . | . | .
CCOc1ccc(-c2c(C(=O)N/N=C/c3cccs3)nnn2-c2nonc2N)cc1 | 11.6µM | . | . | . | . | .
O=S(=O)(NCc1ccccc1)c1cccc2nonc12 | / | . | . | . | . | .
CC(C)CC(=O)/C(=C/c1ccc(N(C)C)cc1)n1cncn1 | . | . | . | . | . | .
Nc1nc2c(Cl)ccc(Cl)c2s1 | . | / | . | . | . | .

Assay outcomes from PubChem BioAssay.
